Results on 48 molecules are retold here after PubChem BioAssay AID2685 (National Center for Advancing Translational Sciences (NCATS), 2010).

About 2,100 (0.66%) of roughly 320,000 compounds were called active. Not shown: some 53% with an inconclusive outcome. The call rests on the fitted dose curve; in most records, active means well fitted inhibition curve with a large enough effect in the signal ratio, with a control signal flat (not every such curve was filed as active); inconclusive means small, poorly fitted or top-dose-only effect, or effect the other way, or a change in a side signal; inactive means flat fitted curve, though single readings scatter; the % refers to the signal ratio. The list comes from a sample in which actives are over-represented; it also holds similar structures and randomly drawn compounds.
Potency means the concentration at half of the fitted maximal effect.

The test can be described thus: qHTS Assay for Lipid Storage Modulators in Drosophila S3 Cells.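 On cell number change: cells counted by Cell Tracker Red CMTPX staining in the red channel.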 On lipid storage change, negative = inhibition: on the % scale 0 is the no-effect control and ±100 the full control effect. To be noted: BODIPY lipid droplet fluorescence, 18-24 h, cells fed with added oleic acid; cell number change: measured here: cell count max response; series mostly up to 46.1 µM; lipid storage change, negative = inhibition: at the top concentration. In a few lines: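 Drosophila S3 cells got compounds at several concentrations plus oleic acid (400 uM solution). Laser-scanning cytometry with 488 nm excitation read lipid droplets at 500-530 nm and cells at 575-640 nm. Percent activity was relative to 20 uM Triacsin C.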
As to `CCCNC(=O)C1CCC(CNS(=O)(=O)c2cccc3nsnc23)CC1` (stereo not given), the molecule was called inactive.

`O=C(CN1C(=O)NC2(CCCC2)C1=O)Nc1cc(S(=O)(=O)N2CCOCC2)ccc1OCC(F)(F)F`: the “lipid storage change, negative = inhibition” value is 0.0733% (inactive) and the cell number change was 18%.

Turning to `CC(=O)Nc1ccc(S(=O)(=O)NCCC(=O)NCCOc2ccccc2)cc1`, the “lipid storage change, negative = inhibition” value was 1.4% (inactive) and the cell number change is -2.82%.

As to `CC(CCc1ccccc1)NC(=O)CN1CCN(c2ccc(O)cc2)CC1` (stereo not given), the “lipid storage change, negative = inhibition” value was -11.9% (inactive) and the cell number change stood at 0.962%.

For `Cc1cc(C)n(CC(=O)NC2CCCc3c2cnn3-c2ccc(C)c(C)c2)n1` (stereo not given), the Potency is 16.4 µM (active) and the cell number change is -23%.

As for `CNC(=O)c1ccc(NC(=O)Cc2ccc(S(=O)(=O)N3CCOCC3)s2)cc1`, the molecule was classed as inactive.

As to `Cc1ccc(C(=O)Nc2ccc(C(F)(F)F)n(C)c2=O)cc1`, the “lipid storage change, negative = inhibition” value is 9.63% (inactive) and the cell number change was 11.7%.

For `CC1=Nc2ccccc2/C1=C\c1nc(-c2ccc(F)cc2)oc1O`, the Potency was 4.11 µM (active) and the cell number change was -8.49%.

For `O=C(Nc1ccncc1)C1CCN(S(=O)(=O)c2cccc(C(F)(F)F)c2)CC1`, the “lipid storage change, negative = inhibition” value is 9.54% (inactive) and the cell number change worked out at -3.08%.

For the molecule `CCOC(=O)COc1ccc(S(=O)(=O)N2CCN(C(=O)OCC)CC2)cc1`, the “lipid storage change, negative = inhibition” value was 15% (inactive) and the cell number change was found to be -5.47%.

As to `COc1ccccc1Nc1nnc(SCC(=O)c2cc(C)n(CC3CCCO3)c2C)s1` (stereo not given), the “lipid storage change, negative = inhibition” value was 26% (inactive) and the cell number change was 4.55%.

Turning to `CS(=O)(=O)c1ccc(N2CCOCC2)c(S(C)(=O)=O)c1`, the “lipid storage change, negative = inhibition” value was -24.1% (inactive) and the cell number change was 4.86%.

Turning to `CCOC(=O)c1nc2sc(C)c(C)c2c(=O)[nH]1`, the “lipid storage change, negative = inhibition” value is 5.14% (inactive) and the cell number change was -3.45%.

Consider `CCC(C(=O)OCC(=O)N1C(C)CCCC1C)c1ccccc1` (stereo not given), for which the “lipid storage change, negative = inhibition” value was -24.9% (inactive) and the cell number change is -35.7%.

Turning to `Cc1cc(=O)oc(C)c1C(=O)Nc1ccc(Cl)cn1`, the “lipid storage change, negative = inhibition” value is -4.54% (inactive) and the cell number change worked out at 1.04%.

Consider `CSc1cccc(NC(=O)C2CCN(S(=O)(=O)c3ccc4c(c3)NC(=O)CO4)CC2)c1`, for which the result was inactive.

`CCN(C(=O)CSc1nc2ccc(OC)cc2[nH]1)C1CCS(=O)(=O)C1` (stereo not given): the “lipid storage change, negative = inhibition” value is 23% (inactive).

Take `COc1ccccc1C1=CC(=O)C[C@H](c2ccc(Cl)cc2)C1`: the “lipid storage change, negative = inhibition” value was 12.6% (inactive) and the cell number change is -15.5%.

In the case of `Cc1cccc(N2CCN(S(=O)(=O)c3c(C)noc3/C=C/N(C)C)CC2)c1C`, the “lipid storage change, negative = inhibition” value was -15.8% (inactive) and the cell number change is 12.9%.

Turning to `COc1cc(S(=O)(=O)NCc2ccccn2)c(OC)cc1Cl`, the “lipid storage change, negative = inhibition” value is 1.56% (inactive) and the cell number change was 4.19%.

Consider `CC(C)(C)c1cc(OC(=O)c2ccncc2)ccc1O`, for which the “lipid storage change, negative = inhibition” value was -0.115% (inactive) and the cell number change is -10.2%.

For the molecule `COc1ccc(N(C(=O)CNC(=O)c2cccs2)C(C(=O)NCC2CCCO2)c2ccccc2)c(OC)c1` (stereo not given), the call was inactive and the cell number change came out at 5.71%.

With `CCOc1ccc(CCNC(=O)c2cccc(S(=O)(=O)N3CCN(C(C)=O)CC3)c2)cc1OCC`, the “lipid storage change, negative = inhibition” value is -10.5% (inactive) and the cell number change came to -4.38%.

With `COc1ccc(CNc2nc(-c3ccccc3)nc3ccccc23)cc1OC`, the molecule was called inactive and the cell number change was -4.67%.

Regarding `CCOc1ccc(NC(=O)CCN2CCCCC2)cc1`, the “lipid storage change, negative = inhibition” value was -2.95% (inactive) and the cell number change came out at 9.23%.

With `Cc1onc(-c2ccccc2Cl)c1C(=O)N1CCCCCC1`, the Potency is 25.9 µM (active) and the cell number change came to 0.806%.

Turning to `CCOc1ccc(CCNC(=O)C2CCN(c3nn4c(=O)cc(C)nc4s3)CC2)cc1OCC`, the Potency was 5.8 µM (active) and the cell number change was found to be 3.17%.

As for `N/C(=N\OC(=O)c1cccc2ccccc12)c1ccncc1`, the “lipid storage change, negative = inhibition” value was 23.4% (inactive) and the cell number change stood at 1.71%.

Regarding `S=C(NCCc1ccccc1)N1CCn2cccc2C1c1ccncc1` (stereo not given), the Potency is 7.31 µM (active) and the cell number change was found to be 15.3%.

Take `Cc1ccc(S(=O)(=O)Nc2ccc3nc(C)sc3c2)c(C)c1`: the Potency is 10.3 µM (active) and the cell number change was 24.9%.

As for `O=C(NCc1ccc(F)cc1)c1cc2c(s1)CS(=O)(=O)C2`, the call was inactive and the cell number change was -3.83%.

For `O=C(Nc1ccc(Cl)c(S(=O)(=O)N2CCOCC2)c1)c1ccc2c(c1)OCCO2`, the “lipid storage change, negative = inhibition” value is -7.25% (inactive) and the cell number change is 19.2%.

As for `O=C(O)c1oc2ccc(Br)cc2c1-n1cccc1`, the outcome was inactive.

As to `CCN1CCCC1CNCc1ccccc1OCc1ccc(F)cc1` (stereo not given), the call was inactive and the cell number change was 13.4%.

Consider `C/C(=N/Nc1ccc([N+](=O)[O-])cc1)c1c[nH]c2ccccc12`, for which the Potency is 4.11 µM (active) and the cell number change is -24.9%.

As for `CC[n+]1c(C)n(-c2ccccc2)c2ccc(C(=O)OC)cc21`, the “lipid storage change, negative = inhibition” value is 0.792% (inactive) and the cell number change amounted to 6.2%.

Regarding `Cc1cc(C)nc(SCC(=O)N/N=C/c2cccc([N+](=O)[O-])c2)n1`, the “lipid storage change, negative = inhibition” value is 5.85% (inactive) and the cell number change worked out at 0.279%.

With `CCN1CCCC1CNS(=O)(=O)c1c(C)cc(C)cc1C` (stereo not given), the “lipid storage change, negative = inhibition” value is 17% (inactive) and the cell number change is -11.3%.

Take `CCCCC1C2C(=O)N(c3ccccc3)C(=O)C2ON1c1ccccc1` (stereo not given): the outcome was inactive and the cell number change came out at -1.39%.

Consider `COc1ccc(CN2C(=O)c3cccnc3C2=O)cc1S(=O)(=O)N1CCCCC1`, for which the Potency was 1.64 µM (active) and the cell number change is -13.9%.

For the molecule `COc1cc(/C=C2\SC(=S)N(CCC(=O)Nc3ccccc3O)C2=O)cc(OC)c1OC`, the outcome was inactive.

For `Cc1oc(/N=C/c2ccccc2O)c(C#N)c1C`, the “lipid storage change, negative = inhibition” value is 5.93% (inactive) and the cell number change stood at -11.3%.

`Cc1cccc(C)c1OCC(=O)N/N=C/c1ccncc1`: the “lipid storage change, negative = inhibition” value was 15.6% (inactive) and the cell number change is 1.08%.

For the molecule `COC(=O)CCCCCCCCCC[N+]1(C)CCCCC1`, the “lipid storage change, negative = inhibition” value is 7.23% (inactive) and the cell number change was 12.8%.

Turning to `CCOc1ccc(S(=O)(=O)N2CCC(C(=O)N3CCc4ccccc4C3)CC2)cc1`, the Potency is 7.31 µM (active) and the cell number change was -23.3%.

For `COc1ccc(-c2cn[nH]c2-c2ccc(OCC(=O)NN)cc2O)cc1OC`, the “lipid storage change, negative = inhibition” value was 4.99% (inactive) and the cell number change is 12.9%.

In the case of `COc1ccc(OC)c2sc(NC(=O)c3ccc(S(=O)(=O)N4CCOCC4)cc3)nc12`, the “lipid storage change, negative = inhibition” value was 4.31% (inactive) and the cell number change worked out at 4.36%.

As to `COc1ccc(/C(C)=N/NC(=O)CNC(=O)c2cccnc2)cc1`, the outcome was inactive and the cell number change is 7.78%.
